Data reported in PubChem BioAssay AID1021 (Emory University Molecular Libraries Screening Center, 2008).
About 2,100 (0.95%) of roughly 220,000 compounds were called active.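 The calls were made as follows: active = compounds that cut the binding signal by more than half at the single screening dose; inactive = the rest.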 This excerpt belongs to a sample that is enriched for actives.

What follows are molecules tested against Induced myeloid leukemia cell differentiation protein Mcl-1 (Homo sapiens) (UniProt Q07820) (assay: Mcl-1/Bid binding inhibitors, primary screen, biochemical, TR-FRET, 1536-well (AID 1021;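 also: His-tagged Mcl-1 with europium anti-His antibody binding Bid BH3 peptide; 0% = Mcl-1 plus peptide wells and 100% = peptide-only wells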)). Settings: TR-FRET Mcl-1/Bid-Dy647 peptide binding, at 21.7 µM, active compounds read high.
Sequence of Induced myeloid leukemia cell differentiation protein Mcl-1 (Homo sapiens) (Q07820 whole entry, looked up): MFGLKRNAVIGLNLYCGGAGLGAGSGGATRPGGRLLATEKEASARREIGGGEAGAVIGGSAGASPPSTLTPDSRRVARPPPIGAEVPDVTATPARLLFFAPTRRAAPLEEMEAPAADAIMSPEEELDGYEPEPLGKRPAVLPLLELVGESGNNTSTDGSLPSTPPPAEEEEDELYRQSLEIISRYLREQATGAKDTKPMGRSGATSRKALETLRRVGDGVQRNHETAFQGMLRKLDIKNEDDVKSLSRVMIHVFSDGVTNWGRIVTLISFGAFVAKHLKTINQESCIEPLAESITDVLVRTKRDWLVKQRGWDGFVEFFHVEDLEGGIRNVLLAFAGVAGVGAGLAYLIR
`COc1cc(OC)nc(N/N=C(\c2ccccc2)c2ccncc2)n1` was tested, and the inhibition was 1.66% (inactive).
With `c1ccc2sc(NN=C3CCCC3)nc2c1` the inhibition was -7.33% (inactive).
`CC(=O)c1ccc(NC(=O)C(C)NCc2ccc(Cl)cc2)cc1` (stereo unspecified) was tested, and the inhibition was 3.24% (inactive).
With `CCOc1ccc(N=C2SC(C(=O)O)CC(=O)N2C)cc1` (stereo unspecified) the inhibition was 3.39% (inactive).
In the case of `Cc1ccc(C2C3=C(Nc4[nH]n(-c5ccccc5)c(=O)c42)c2ccccc2C3=O)cc1` (stereo unspecified), the inhibition is reported as 84.6% (active).
With `O=c1[nH]nc(SCCS(=O)(=O)c2ccc(F)cc2)n1-c1ccccc1C(F)(F)F` the inhibition was -37.5% (inactive).
In the case of `COc1cccc(OC)c1CN(C)C(=O)c1cnccc1C(F)(F)F`, the inhibition is reported as -18.2% (inactive).
For `CNC1(c2nnnn2-c2c(C)cccc2C)CCOC(C)(C)C1` (stereo unspecified), the inhibition was -15.5% (inactive).
In the case of `C#CCOCCOCCOCCNc1nc(N2CCN(C(=O)[C@H](Cc3ccc(O)cc3)n3cc(C(N)CC(C)C)nn3)CC2)nc(N2CCN(C(=O)[C@H](CCC(=O)O)n3cc(C(N)[C@H](C)CC)nn3)CC2)n1` (stereo partly specified), the inhibition is reported as 2.45% (inactive).
For `C=CCn1c(COc2ccccc2)nnc1SCC(=O)NCC(=O)OCC`, the inhibition was -8.17% (inactive).
`O=C(Nc1ccc(Cl)cc1)N1CCc2[nH]c3ccccc3c2C1` was tested, and the inhibition was 83.8% (active).
In the case of `Cc1nn(-c2ccccc2)c2c1C(c1ccc(F)cc1)C(C#N)=C(N)O2` (stereo unspecified), the inhibition is reported as -9.94% (inactive).
`Cc1ccc(NNC(=O)C2CCC2)cc1C` was tested, and the inhibition was -13% (inactive).
For `O=C(O)CC1(CC(=O)Nc2cccc(C(F)(F)F)c2)CCCC1`, the inhibition was -7.96% (inactive).
`CCC(C)(C)NC(=O)C1c2ccccc2Oc2ccccc21` was tested, and the inhibition was -5.83% (inactive).
For `Cc1cc(C)n(CC(C)NCc2c(C(=O)N3CCOCC3)nc3c(C)cccn23)n1` (stereo unspecified), the inhibition was -17.6% (inactive).
In the case of `COC(OC)c1ccnc(SCc2ccccc2Cl)n1`, the inhibition is reported as -7.91% (inactive).
In the case of `CCS(=O)(=O)c1ccc2oc(SCC(=O)N3c4ccccc4CC3C)nc2c1` (stereo unspecified), the inhibition is reported as -1.51% (inactive).
With `COC(=O)c1c(NC(=O)c2c(Cl)cnn2C)sc(C)c1C` the inhibition was -24% (inactive).
In the case of `N#Cc1cccc(NC(=O)COC(=O)c2ccccc2C(=O)c2ccc(Cl)c([N+](=O)[O-])c2)c1`, the inhibition is reported as -7.05% (inactive).
With `Cc1cccc(OCc2ccc(C(=O)Nc3ccc(F)cc3)cc2)c1` the inhibition was 11% (inactive).
For `O=C(O)CC12CC3CC(C1)CC(n1ncc(NCc4ccc(F)cc4)c(Cl)c1=O)(C3)C2`, the inhibition was -0.52% (inactive).
With `COc1ccccc1C1CCN(c2ccc([N+](=O)[O-])cn2)CC1` the inhibition was -13.5% (inactive).
With `Cc1cccc(NC(=O)c2cc(N3C(=O)CCC3=O)ccc2Cl)n1` the inhibition was 69.1% (active).
For `CC(C)c1ccc2c(c1)c(SC(C)(C)C)c(CC(C)(C)C(=O)O)n2Cc1ccc(Cl)cc1`, the inhibition was 83.2% (active).
`COc1ccc2nc(NC(=O)NC3CCCCC3)sc2c1` was tested, and the inhibition was -6.76% (inactive).
`Cc1ccccc1CN(c1ccc(C(=O)NCC2CCCO2)cc1)S(C)(=O)=O` (stereo unspecified) was tested, and the inhibition was -0.03% (inactive).
For `COc1ccc(CN2CCn3ncc(C(=O)Nc4ccc(Cl)cc4Cl)c3C2=O)cc1`, the inhibition was 32% (inactive).
In the case of `COc1ccc2nc(Nc3nc4ccc(NC(C)=O)cc4s3)sc2c1`, the inhibition is reported as 72.8% (active).
With `CC1=CC=CN2C1=NC(=O)CC2(C)C(=O)N(CC(=O)NC1CCCC1)c1ccccc1C` (stereo unspecified) the inhibition was 50.7% (active).
`O=C(C[n+]1ccc2c(c1)nnn2-c1ccccc1)c1ccc(Cl)cc1` was tested, and the inhibition was -1.27% (inactive).
For `O=C(CN1CCCC1)N1CCN(c2ccccc2)CC1`, the inhibition was -53.9% (inactive).
For `Cc1cc(N2CCN(c3ccccc3)CC2)nc(N2CCOCC2)n1`, the inhibition was -98.4% (inactive).
For `O=c1c2ccccc2nc(CSc2nnnn2-c2ccccc2)n1-c1ccccc1`, the inhibition was 67% (active).
For `O=[N+]([O-])c1cccc(-c2nnc3c4ccccc4c4ccccc4n23)c1`, the inhibition was 52.9% (active).
For `Nc1nnc(SCC(=O)NC2CCCc3ccccc32)s1` (stereo unspecified), the inhibition was -21.1% (inactive).
For `CCCCN1CCNC1=S`, the inhibition was -29.5% (inactive).
`CC(Sc1nnc2c(n1)C1CCC2(C)C1(C)C)C(=O)Nc1ccccc1` (stereo unspecified) was tested, and the inhibition was 66.7% (active).
`O=S(=O)(c1ccccc1)N(CC(O)CN1CCCCC1)c1ccccc1` (stereo unspecified) was tested, and the inhibition was -28.8% (inactive).
For `N#CCC(=O)N/N=C/c1cn(Cc2ccc3ccccc3c2)c2ccccc12`, the inhibition was 25.7% (inactive).
With `CCS(=O)(=O)c1ccc(C(=O)NC)c(Cl)c1Cl` the inhibition was -26.1% (inactive).
In the case of `CCNC(=S)N1CCN(c2ncccn2)CC1`, the inhibition is reported as -29.3% (inactive).
For `COc1cccc(C(=O)Nc2cccnc2)c1OC`, the inhibition was -18.8% (inactive).
`COc1ccc(N2C(=O)C3CCCN3C2c2cc(OC)c(OC)cc2OC)cc1` (stereo unspecified) was tested, and the inhibition was -12.4% (inactive).
For `CCOC(=O)C(NC(=O)CC(C)C)(Nc1sc2c(c1C(N)=O)CCCC2)C(F)(F)F` (stereo unspecified), the inhibition was -1.21% (inactive).
With `O=C(Nc1nnc(SCc2ccccc2)s1)c1ccco1` the inhibition was -46.6% (inactive).
With `CCOC(=O)c1cn(CC)c2cc(F)c(F)cc2c1=O` the inhibition was -8.08% (inactive).
`CCC(=O)Nc1cccc(C2=NOC3(C2)C[C@@H](C(N)=O)N(C(=O)c2cc([N+](=O)[O-])cc([N+](=O)[O-])c2C)C3)c1` (stereo partly specified) was tested, and the inhibition was -35.2% (inactive).
With `CC1(C)CC(=O)C=C(Nc2ccccc2)C1` the inhibition was -54% (inactive).
`CC(=O)Nc1cc(C(=O)O)ccc1S(=O)(=O)c1ccc(Cl)cc1` was tested, and the inhibition was 83% (active).
With `COc1ccccc1C1C(C#N)=C(N)Oc2c1c(-c1ccccc1)nn2-c1ccccc1` (stereo unspecified) the inhibition was 97.3% (active).
In the case of `CN(C)C(=O)c1nc2ccc(Cl)cn2c1CNCc1cccc(OC(F)(F)F)c1`, the inhibition is reported as -1.45% (inactive).
`CCOc1ccc(N=C2NC(=O)S/C2=C\c2ccc(O)cc2)cc1` was tested, and the inhibition was 85.2% (active).
`CCc1cc2c(SCC(=O)Nc3ncc(Cl)c(C)c3Cl)ncnc2s1` was tested, and the inhibition was -33.7% (inactive).
With `COC(=O)C1=C(N)Oc2cc(C)[nH]c(=O)c2C1c1ccc(Cl)cc1` (stereo unspecified) the inhibition was -43.4% (inactive).
`Cc1ccc(NC(=S)N2CCN(c3ncccn3)CC2)cc1C` was tested, and the inhibition was 92.2% (active).
With `CCOC(=O)N/N=C1\CC(C)S(=O)(=O)c2ccc(Cl)cc21` (stereo unspecified) the inhibition was -6.47% (inactive).
`O=[N+]([O-])C(=c1ccc2c(c1)N1C3=C(CCCC3)CC3CCCCC31N=2)[N+](=O)[O-]` (stereo unspecified) was tested, and the inhibition was 78.9% (active).
`COc1ccc(-c2csc3ncnc(Oc4ccc5c(C)cc(=O)oc5c4)c23)cc1` was tested, and the inhibition was 63.3% (active).
For `COc1ccc(C(=O)NCC(=O)N/N=C/c2ccc([N+](=O)[O-])o2)cc1OC`, the inhibition was -51.1% (inactive).
With `CC(C)n1c(=O)[nH]c2cc(C(=O)Nc3ccccc3)ccc21` the inhibition was -10.9% (inactive).
In the case of `COc1ccccc1NC(=O)CSc1nc2sc(C)c(C)c2c(=O)n1Cc1ccco1`, the inhibition is reported as -24.2% (inactive).
In the case of `O=[N+]([O-])c1cc(Cl)cc(/C=N/NC(=S)Nc2cc(S(=O)(=O)N3CCOCC3)ccc2Cl)c1O`, the inhibition is reported as 91.1% (active).
In the case of `N#CCCCn1c(O)c(N=NC(=O)C(O)c2ccccc2)c2ccccc21` (stereo unspecified), the inhibition is reported as -13.3% (inactive).
With `O=C(O)CSc1nnc(-c2ccc3c(c2)OCO3)n1-c1ccccc1` the inhibition was -2.66% (inactive).
With `O=c1cc(C(F)(F)F)[nH]c(=O)n1C1CCCCC1` the inhibition was -10.9% (inactive).
For `CCOC(=O)/C(C#N)=C/c1cn(CCC(=O)O)nc1-c1ccc(Br)cc1`, the inhibition was 39.2% (inactive).
For `CCS(=O)(=O)c1ccc2c(c1)N(S(=O)(=O)c1ccccc1)CC(C(=O)O)O2` (stereo unspecified), the inhibition was 52.3% (active).
In the case of `COc1cc(S(=O)(=O)N(Cc2cccs2)C2CC2)ccc1-n1cnnn1`, the inhibition is reported as 1.4% (inactive).
For `O=c1cc(CCl)nc2scc(-c3ccccc3)n12`, the inhibition was -18.4% (inactive).
For `COc1ccc(C(=O)OCC(=O)NCC2CCCO2)cc1[N+](=O)[O-]` (stereo unspecified), the inhibition was -15.9% (inactive).
`Cc1ccc(-c2noc(CSc3nnnn3-c3ccccc3)n2)cc1` was tested, and the inhibition was 0.82% (inactive).
For `Cc1ccc(S(=O)(=O)/N=C(/Nc2ccccn2)c2ccc(Cl)cc2)cc1`, the inhibition was 1% (inactive).
With `CC1=CC2=NC(=O)CC(C)(C(=O)N(CC(=O)NC(C)(C)C)Cc3ccccc3)N2C=C1` (stereo unspecified) the inhibition was -15.8% (inactive).
`O=C(C(NS(=O)(=O)c1cccc2nsnc12)c1ccccc1)N1CCN(c2ccccc2)CC1` (stereo unspecified) was tested, and the inhibition was -29.6% (inactive).
`O=[N+]([O-])c1ccc(N/N=C/c2ccccc2)cc1` was tested, and the inhibition was -8.01% (inactive).
For `CC1(C)CC(=O)C(C=NCCN2CCN(C(=S)Nc3cccc(Cl)c3)CC2)=C(O)C1`, the inhibition was -49.6% (inactive).
In the case of `Cc1cc(NC(=O)c2cccc(N3C(=O)CCC3=O)c2)no1`, the inhibition is reported as -19.2% (inactive).
In the case of `COC(=O)c1c(C(=O)OC)c2n(c1C)CCS2`, the inhibition is reported as -18.6% (inactive).
For `COc1cc(CNC2CCCCC2)c(Br)cc1OC1CCCC1`, the inhibition was -29.9% (inactive).
For `O=C(CS(=O)(=O)c1ccc(C(F)(F)F)cn1)NNC(=O)c1ccccc1`, the inhibition was -2.12% (inactive).
In the case of `CC1CN(S(=O)(=O)c2ccccc2)C(C)CN1S(=O)(=O)c1ccccc1` (stereo unspecified), the inhibition is reported as -4.73% (inactive).
`O=C(Nc1ccc(Br)cn1)C1CCN(S(=O)(=O)c2cccs2)CC1` was tested, and the inhibition was -17.8% (inactive).
`O=C(CN1CCN(c2ccc(O)cc2)CC1)Nc1cc(S(=O)(=O)N2CCOCC2)ccc1Cl` was tested, and the inhibition was -49.6% (inactive).
In the case of `CCOC(=O)c1cnc2[nH]c3ccccc3n2c1=O`, the inhibition is reported as 10.7% (inactive).
With `COc1ccc(CN(C)C(=S)Nc2ccc(Cl)cc2Cl)cc1` the inhibition was -35.5% (inactive).
In the case of `CC(Sc1nc2cc(Cl)ccc2s1)C(=O)Nc1ccc2c(c1)OCO2` (stereo unspecified), the inhibition is reported as -1.87% (inactive).
`CC(C)CC(=O)NC(=S)NNC(=O)c1cccc([N+](=O)[O-])c1` was tested, and the inhibition was -73.3% (inactive).
For `COC(=O)CN1C(=O)C(O)=C(C(C)=O)C1c1ccc([N+](=O)[O-])cc1` (stereo unspecified), the inhibition was -31.9% (inactive).
For `O=C1NNC(c2ccccc2)=N/C1=C\c1ccc(Cl)cc1`, the inhibition was -13.5% (inactive).
In the case of `CCN(CC)c1ccc(NC(=O)C2CCC(CNc3c(N4CCCC4)c(=O)c3=O)CC2)c(C)c1` (stereo unspecified), the inhibition is reported as -70.9% (inactive).
For `Nc1nnnn1CC(=O)N/N=C/c1ccc(-c2cccc(Cl)c2)o1`, the inhibition was -8.79% (inactive).
For `COc1ccc(C(=O)Nc2cccnc2)cc1C(=O)Nc1cccnc1`, the inhibition was 14.7% (inactive).
In the case of `Cc1cc(F)ccc1NC(=O)C(C)n1c2ccccc2c2nc(=O)cc(C)n21` (stereo unspecified), the inhibition is reported as -4.95% (inactive).
`O=C(O)C(NS(=O)(=O)c1cccc2nsnc12)c1ccccc1` (stereo unspecified) was tested, and the inhibition was -3.92% (inactive).
With `CSc1nc(C)cc(SC(C(C)=O)C(=O)Nc2ccccc2)n1` (stereo unspecified) the inhibition was -18.3% (inactive).
